High-throughput results from PubChem BioAssay.
TDP1 cell noCPT – qHTS for Inhibitors of human tyrosyl-DNA phosphodiesterase 1 (TDP1): qHTS in cells in absence of CPT. Potency, µM (highest dose often 46.2 µM), for the others: at the top dose activity change, negative = growth inhibition, usual class: inhibitors. 420,000 tested, 15% active. DT40 Tdp1-/- hTDP1 cells, no CPT, ATP luminescence, 48 h; note: % is set by controls: 0 for no effect and ±100 for the full control effect; nearly all actives have a fitted effect of over 55% in size
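A cellular qHTS used chicken DT40 cells lacking endogenous Tdp1 but carrying stably transfected human TDP1. Compounds were applied without camptothecin, and cell growth kinetics were judged by ATP-dependent luminescence after ≥48 hr.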
TDP1 cell CPT – DT40-hTDP1 cell growth loss with CPT; chicken DT40 Tdp1-/-;hTDP1 cells + 20 nM CPT, ATP luminescence, 48 h; Potency, µM (doses to about 46.2 µM), inactives show at the top dose activity change, negative = growth inhibition, actives largely listed as inhibitors; 420,000 tested, 12% active; AID 686979; note: % is set by controls: 0 for no effect and ±100 for the full control effect; nearly all actives have a fitted effect of over 55% in size
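Cell growth measured by CellTiter-Glo luminescence after a minimum 48 h, 37 C compound exposure with 20 nM CPT in Tdp1-knockout DT40 cells stably expressing hTDP1, seeded 400/well; qHTS titration format.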
ATXN viability – cell viability loss in ATXN counter-screen | Potency, µM (titrated, usually from 56.7 µM), most hits filed as cytotoxic | 400,000 tested, 0.49% active | S2 cells (HEK-293 line with an ATXN2-luciferase reporter) viability, CellTiter-Fluor protease fluorescence, 24 h; note: nearly all actives have a fitted effect of over 40% in size
TGFb SMAD3 inh – TGF-b pathway inhibition | Potency, µM (series often up to 46.1 µM), for inactives: top-dose activity, negative = inhibition, usual class: inhibitors | AID 588855 | HepG2 CAGA-GFP TGF-b/SMAD3 reporter, GFP fluorescence, 18 h; TGF-beta stimulated, 500 pg/mL final | 410,000 tested, 1.2% active; note: % is set by controls: 0 for no effect and ±100 for the full control effect; nearly all actives have a fitted effect of over 65% in size
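HEPG2 CAGA-GFP reporter cells (1000/well, DMEM with 1% FBS) received compounds, then recombinant TGF-beta at 500 pg/mL final for 18 hours at 37 degrees C. Per-cell GFP summed per well was normalised to unstimulated and stimulated DMSO controls before curve fitting.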
ATXN2 expr inh – ATXN2 expression inhibition; 360,000 tested, 0.72% active; HEK-293 ATXN2-luciferase reporter, luminescence, 24 h; Potency, µM (series often up to 57 µM), without a hit: at the highest dose activity change, negative = inhibition, hits mostly inhibitors; AID 1745845; note: % is set by controls: 0 for no effect and ±100 for the full control effect; nearly all actives have a fitted effect of over 55% in size
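ATXN2-luciferase reporter cells (luciferase flanked by upstream and downstream ATXN2 gene portions) were treated 24 h at 37 °C with compounds at up to 57 uM. SteadyGlo luminescence gave expression; GF-AFC fluorescence gave viability.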
HepG2 tox – kills HepG2 cells in TGF-b inhibitor counter-screen; HepG2 CAGA-GFP viability, ATP luminescence, 18 h; Potency, µM (series often up to 46.1 µM), inactives show at the highest dose activity change, negative = cytotoxicity, usual class: cytotoxic; 410,000 tested, 0.76% active; AID 588856
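HepG2 CAGA-GFP cells (1000/well, DMEM with 1% FBS) received compound, then TGF-beta at 500 pg/mL final, and were incubated 18 hours at 37 degrees C. Viability was read by CellTiter-Glo luminescence. Media-only wells were set as complete cell-killing and DMSO as no toxicity.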
* hit, by the source's call; i = inactive; ? = inconclusive; · = not tested or not shown; [ ] = dose if it differs, or a comment. Compounds with a hit are over-represented: about 17% of the library has one in this group of screens. Calls come from the whole dose curve; as a rule, active = well fitted curve in the direction sought with a large enough effect; inconclusive = small, poorly fitted or top-dose-only effect, or another doubt; inactive = no such curve, though single readings can be large; an effect the other way counts as inactive or inconclusive. Potency is the fitted concentration of half-maximal effect.

SMILES	TDP1 cell noCPT	TDP1 cell CPT	ATXN viability	TGFb SMAD3 inh	ATXN2 expr inh	HepG2 tox
CC(C)Cn1c(SCc2cccc(F)c2)nc2ccsc2c1=O	29µM*	15µM*	i	-20%	-14%	-22%
COC(=O)C1C2C=CC3(CN(CCc4ccccc4)C(=O)C13)O2 (stereo not given)	-11%	-6%	i	2%	1%	-5%
O=C1c2ccccc2N2C(=O)c3ccccc3C2N1Cc1ccccc1 (stereo not given)	?	?	i	?	-19%	-9%
CCc1nc(N2CCN(C(C)=O)CC2)c(C#N)c2c1COC(C)(C)C2	-27%	-13%	i	11%	-11%	169%
CCSC1=NC(C)(C)C=C(/C=C/c2ccc(Cl)cc2Cl)N1	16µM*	?	i	?	-6%	-38%
COc1cc2c(cc1OC)CN(C(=O)c1cc3ccccc3oc1=O)CC2	12µM*	10µM*	i	?	-9%	2%
O=C1CCN(c2ccccc2)N1	-50%	29µM*	i	0%	-20%	1%
Cc1ccc(NC(=O)c2ccc(NCCCN3CCC(C)CC3)c([N+](=O)[O-])c2)cc1F	8.2µM*	4.6µM*	i	5%	-1%	-5%
CCn1cc(C(=O)O)c(=O)c2cc(F)c(N3CCNCC3)nc21	?	?	i	3%	1%	-19%
COc1ccc(-c2nn(C)c3sc(C(=O)N4CCN(c5cccc(Cl)c5)CC4)cc23)cc1OC	-73%	15µM*	?	4%	4%	5%
CCC(C)NC(=O)C1CCC(CNS(=O)(=O)c2ccc(Cl)cc2)CC1 (stereo not given)	-4%	-27%	·	0%	·	0%
COc1cccc(CN(C)C(=O)c2ccc(Cl)c(S(=O)(=O)N3CCCCCC3)c2)c1OC	?	?	i	-30%	-28%	-24%
O=C(CN1C(=O)/C(=C/c2ccc(C(F)(F)F)cc2)Sc2ccccc21)NCCCN1CCOCC1	?	26µM*	i	?	-20%	-53%
CC1(C(=O)Nc2ccc3c(c2)OCO3)CCN1C(=O)Cc1ccc(-c2ccccc2)cc1 (stereo not given)	4.6µM*	7.3µM*	i	-7%	?	-21%
O=C(C[n+]1cc(Br)cc(Br)c1)c1ccccc1	-25%	8%	?	3%	-1%	-7%
Cc1ccc(-c2ccc(CN3C(C)C(=O)N(Cc4cn(CCC5OCCO5)nn4)CCS3(=O)=O)cc2)cc1 (stereo not given)	?	16µM*	i	0%	-11%	-19%
COc1ccc(/C=C/C(=O)C(C(N)=O)=C2SCCS2)cc1	?	?	?	?	69%	-8%
CN(Cc1nc(-c2ccncc2)no1)S(=O)(=O)c1ccc(Cl)cc1	?	?	i	-24%	-17%	0%
O=C(N[C@@H]1C/C=C\C[C@H](CC(=O)N(CCO)Cc2ccccc2)C(=O)NC[C@@H](c2ccccc2)OC1=O)OCC1c2ccccc2-c2ccccc21	5.8µM*	6.5µM*	?	7.9µM*	0%	-66%
N#Cc1c(-c2ccccc2)cc(C2CC2)nc1N	-27%	-17%	i	24%	0%	-14%
COC(=O)c1cccc(-n2sc3ccccc3c2=O)c1	3.3µM*	2.1µM*	?	?	-7%	-34%
CCC(=O)OC1CC(C)N(C(=O)c2ccccc2)c2ccc(C)cc21 (stereo not given)	14µM*	11µM*	i	0%	-10%	-24%
CCOc1ccc(NC(=O)CSc2cn(CC(=O)N3CCCCCC3)c3ccccc23)cc1	?	23µM*	·	?	·	-6%
CCOc1ccccc1N(CC(=O)NC1CCCCC1)C(=O)c1nsc(Cl)c1Cl	26µM*	-24%	i	-9%	-19%	-21%
CC1CCC(NC(=O)CCN2C(=O)C3C4C=CC(C4)C3C2=O)CC1 (stereo not given)	18%	-4%	i	3%	6%	1%
SMILES	TDP1 cell noCPT	TDP1 cell CPT	ATXN viability	TGFb SMAD3 inh	ATXN2 expr inh	HepG2 tox
COC(=O)c1ccc(/C=C2/SC(=S)N(CCC(=O)N3CCOCC3)C2=O)cc1	18µM*	16µM*	i	1%	35%	-14%
COc1ncc2nc(-c3ccccc3)c(=O)n(CCC#N)c2n1	-13%	-11%	·	·	·	·
COc1ccc(NC(=O)C2CC2(Cl)Cl)cc1S(=O)(=O)N1CCCCC1 (stereo not given)	?	?	i	1%	·	-20%
COc1ccc(-c2cc3c(o2)CCCC3OCCN2CCOCC2)cc1 (stereo not given)	?	?	?	·	6%	·
CC(=O)c1sc(NC(=O)CCS(=O)(=O)c2ccccc2)nc1C	5.8µM*	5.2µM*	?	18µM*	?	-78%
C[C@@H]1CCCCO[C@@H](CN(C)Cc2ccc(C(F)(F)F)cc2)[C@@H](C)CN([C@H](C)CO)C(=O)c2cc(N(C)C)ccc2O1	23µM*	23µM*	22µM*	?	?	-25%
Cc1cccc(OC(C)C(=O)Nc2nccs2)c1 (stereo not given)	-2%	5%	i	-11%	8%	-44%
Nc1nc(-c2ccccn2)nc(N)c1Cc1c(F)cccc1Cl	1.5µM*	1.8µM*	i	-26%	?	-14%
COc1ccc(-c2nn3c(-c4cc(-c5ccccc5)n[nH]4)nnc3s2)cc1OC	4.5µM*	2.8µM*	·	6%	·	-1%
COc1cccc(CNCc2ccccc2OC)c1	-16%	3%	i	-6%	·	-21%
CN(CC(=O)Nc1cccc(S(=O)(=O)N(C)C)c1)Cc1ccccc1	?	-28%	i	-9%	51%	14%
COc1ccc(CN(Cc2cc3cccc(C)c3[nH]c2=O)C(=O)N(C)C)cc1	-11%	-20%	i	-3%	26%	0%
Cc1ccc(S(=O)(=O)N2CCN(c3nc(-c4cccnc4)nc4ccccc34)CC2)cc1	11µM*	13µM*	·	·	·	·
O=C(O)C(Cc1cccs1)c1cccs1 (stereo not given)	2%	-14%	i	-7%	-6%	14%
NC(=O)c1ccc(I)c([N+](=O)[O-])c1	·	·	·	·	-6%	·
Cc1csc(NC(=O)c2ccc(Cn3nc(C)c(Br)c3C)o2)n1	21µM*	?	i	?	-20%	-5%
